# Measured values as given in PubChem BioAssay AID1159580 (chemical genetic matrix, 2015).
# The campaign covered roughly 5,500 compounds. About 2,000 (36%) were called active. Roughly 18% stayed inconclusive and do not appear here. The list shows a part of the results. Values without a mark were called inactive. Rule as the data show it: active = normalized growth mostly below about 0.91 (no sharp cut-off); inconclusive = no clear call, values can overlap the other calls; inactive = mostly above about 0.92.
# Assay: chemical genetic growth profiling, strain panel (AID 1159580);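 also: tested at 20 µM; growth read once vehicle control cultures reached saturation at 30 °C; 1 = growth at the plate median or of vehicle wells; lower values mean less growth of the strain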
# Details: growth OD
# [1] = S. cerevisiae deletion strains, locus YPL055C, strain LGE1, stronger effect = lower value
# [2] = S. cerevisiae deletion strains, locus YDL101C, strain DUN1, stronger effect = lower value
# [3] = S. cerevisiae deletion strains, locus YHR030C, strain SLT2, stronger effect = lower value
smiles,measurement,setting,value
C=CC[C@H](N)C(=O)O,normalized growth,"S. cerevisiae deletion strains, locus YAL040C, strain CLN3, stronger effect = lower value",0.997
same,normalized growth,"S. cerevisiae deletion strains, locus YCL061C, strain MRC1 (second series), stronger effect = lower value",1.01
same,normalized growth,"S. cerevisiae deletion strains, locus YDR363W, strain ESC2, stronger effect = lower value",0.962
same,normalized growth,"S. cerevisiae deletion strains, locus YER002W, strain NOP16, stronger effect = lower value",1.01
same,normalized growth,"S. cerevisiae deletion strains, locus YNL175C, strain NOP13, stronger effect = lower value",1.01
same,normalized growth,"S. cerevisiae deletion strains, locus YNL197C, strain WHI3, stronger effect = lower value",0.976
same,normalized growth,"S. cerevisiae deletion strains, locus YNL224C, strain SQS1, stronger effect = lower value",0.972
same,normalized growth,"S. cerevisiae deletion strains, locus YOR083W, strain WHI5 (second series), stronger effect = lower value",0.974
same,normalized growth,[1],0.99
COc1cccc(C2SCc3cc(C)c(C)cc3CS2)c1O,normalized growth,"S. cerevisiae deletion strains, locus YBR229C, strain ROT2, stronger effect = lower value",0.994
same,normalized growth,"S. cerevisiae deletion strains, locus YCL061C, strain MRC1, stronger effect = lower value",0.998
same,normalized growth,[2],0.992
same,normalized growth,"S. cerevisiae deletion strains, locus YDL134C, strain PPH21, stronger effect = lower value",1.02
same,normalized growth,"S. cerevisiae deletion strains, locus YDR150W, strain NUM1, stronger effect = lower value",0.932
same,normalized growth,"S. cerevisiae deletion strains, locus YEL061C, strain CIN8, stronger effect = lower value",1.03
same,normalized growth,"S. cerevisiae deletion strains, locus YGR078C, strain PAC10, stronger effect = lower value",1.01
same,normalized growth,[3],1.01
same,normalized growth,"S. cerevisiae deletion strains, locus YHR087W, strain rtc3, stronger effect = lower value",1.01
same,normalized growth,"S. cerevisiae deletion strains, locus YJR043C, strain POL32, stronger effect = lower value",0.972
same,normalized growth,"S. cerevisiae deletion strains, locus YJR075W, strain HOC1, stronger effect = lower value",0.985
same,normalized growth,"S. cerevisiae deletion strains, locus YKL190W, strain CNB1, stronger effect = lower value",1.02
same,normalized growth,"S. cerevisiae deletion strains, locus YLR039C, strain RIC1, stronger effect = lower value",1.07
same,normalized growth,"S. cerevisiae deletion strains, locus YLR058C, strain SHM2 (second series), stronger effect = lower value",1.03
same,normalized growth,"S. cerevisiae deletion strains, locus YLR085C, strain ARP6, stronger effect = lower value",1.04
same,normalized growth,"S. cerevisiae deletion strains, locus YLR262C, strain YPT6, stronger effect = lower value",1.05
same,normalized growth,"S. cerevisiae deletion strains, locus YML094W, strain GIM5, stronger effect = lower value",0.999
same,normalized growth,"S. cerevisiae deletion strains, locus YMR219W, strain ESC1, stronger effect = lower value",1
same,normalized growth,"S. cerevisiae deletion strains, locus YMR263W, strain SAP30, stronger effect = lower value",0.902
same,normalized growth,"S. cerevisiae deletion strains, locus YNL153C, strain GIM3, stronger effect = lower value",0.988
same,normalized growth,"S. cerevisiae deletion strains, locus YNL298W, strain CLA4 (second series), stronger effect = lower value",0.986
same,normalized growth,"S. cerevisiae deletion strains, locus YNL322C, strain KRE1, stronger effect = lower value",1.01
same,normalized growth,"S. cerevisiae deletion strains, locus YNR030W, strain Alg12, stronger effect = lower value",0.982
same,normalized growth,"S. cerevisiae deletion strains, locus YOL006C, strain TOP1, stronger effect = lower value",1.12
same,normalized growth,[1],0.904
same,normalized growth,"S. cerevisiae deletion strains, locus YPL241C, strain CIN2, stronger effect = lower value",0.957
same,normalized growth,"S. cerevisiae deletion strains, locus YPR135W, strain CTF4, stronger effect = lower value",1.01
same,normalized growth,"S. cerevisiae strains, strain wild type, stronger effect = lower value",1.01
Cc1cc(N=Cc2cc(Cl)cc(Cl)c2O)no1,normalized growth,"S. cerevisiae deletion strains, locus YAR019C, strain CDC15, stronger effect = lower value",0.945
same,normalized growth,"S. cerevisiae deletion strains, locus YBL105C, strain PKC1, stronger effect = lower value",0.964
same,normalized growth,"S. cerevisiae deletion strains, locus YBR135W, strain CKS1, stronger effect = lower value",0.971
same,normalized growth,"S. cerevisiae deletion strains, locus YBR136W, strain MEC1, stronger effect = lower value",0.953
same,normalized growth,"S. cerevisiae deletion strains, locus YBR160W, strain CDC28, stronger effect = lower value",0.964
same,normalized growth,"S. cerevisiae deletion strains, locus YDL017W, strain CDC7, stronger effect = lower value",0.968
same,normalized growth,"S. cerevisiae deletion strains, locus YDL028C, strain MPS1, stronger effect = lower value",0.95
same,normalized growth,[2],0.965
same,normalized growth,"S. cerevisiae deletion strains, locus YDL108W, strain KIN28, stronger effect = lower value",0.957
same,normalized growth,"S. cerevisiae deletion strains, locus YDL132W, strain cdc53, stronger effect = lower value",0.975
same,normalized growth,"S. cerevisiae deletion strains, locus YDL214C, strain PRR2, stronger effect = lower value",0.561 (active)
same,normalized growth,"S. cerevisiae deletion strains, locus YDR052C, strain DBF4, stronger effect = lower value",0.972
same,normalized growth,"S. cerevisiae deletion strains, locus YDR054C, strain cdc34, stronger effect = lower value",0.965
same,normalized growth,"S. cerevisiae deletion strains, locus YDR226W, strain ADK1, stronger effect = lower value",0.974
same,normalized growth,"S. cerevisiae deletion strains, locus YDR477W, strain SNF1, stronger effect = lower value",0.526 (active)
same,normalized growth,"S. cerevisiae deletion strains, locus YER123W, strain YCK3, stronger effect = lower value",0.307 (active)
same,normalized growth,"S. cerevisiae deletion strains, locus YER133W, strain GLC7, stronger effect = lower value",0.576 (active)
same,normalized growth,"S. cerevisiae deletion strains, locus YFL009W, strain cdc4, stronger effect = lower value",0.97
same,normalized growth,"S. cerevisiae deletion strains, locus YFL029C, strain CAK1, stronger effect = lower value",0.958
same,normalized growth,"S. cerevisiae deletion strains, locus YFR003C, strain YPI1, stronger effect = lower value",0.95
same,normalized growth,"S. cerevisiae deletion strains, locus YFR019W, strain FAB1, stronger effect = lower value",0.517 (active)
same,normalized growth,"S. cerevisiae deletion strains, locus YFR028C, strain CDC14, stronger effect = lower value",0.971
same,normalized growth,"S. cerevisiae deletion strains, locus YGR040W, strain KSS1, stronger effect = lower value",0.574 (active)
same,normalized growth,"S. cerevisiae deletion strains, locus YGR052W, strain FMP48, stronger effect = lower value",0.504 (active)
same,normalized growth,"S. cerevisiae deletion strains, locus YGR092W, strain DBF2, stronger effect = lower value",0.187 (active)
same,normalized growth,[3],0.26 (active)
same,normalized growth,"S. cerevisiae deletion strains, locus YHR079C, strain IRE1, stronger effect = lower value",0.249 (active)
same,normalized growth,"S. cerevisiae deletion strains, locus YHR082C, strain KSP1, stronger effect = lower value",0.493 (active)
same,normalized growth,"S. cerevisiae deletion strains, locus YHR205W, strain SCH9, stronger effect = lower value",0.407 (active)
same,normalized growth,"S. cerevisiae deletion strains, locus YIL147C, strain SLN1, stronger effect = lower value",0.946
same,normalized growth,"S. cerevisiae deletion strains, locus YJL095W, strain BCK1, stronger effect = lower value",0.259 (active)
same,normalized growth,"S. cerevisiae deletion strains, locus YJL128C, strain PBS2, stronger effect = lower value",0.952
same,normalized growth,"S. cerevisiae deletion strains, locus YJL157C, strain FAR1, stronger effect = lower value",0.478 (active)
same,normalized growth,"S. cerevisiae deletion strains, locus YJR016C, strain ILV3, stronger effect = lower value",0.973
same,normalized growth,"S. cerevisiae deletion strains, locus YJR066W, strain TOR1 (second series), stronger effect = lower value",0.565 (active)
same,normalized growth,"S. cerevisiae deletion strains, locus YJR066W, strain TOR1, stronger effect = lower value",0.387 (active)
same,normalized growth,"S. cerevisiae deletion strains, locus YKL048C, strain ELM1, stronger effect = lower value",0.651 (active)
same,normalized growth,"S. cerevisiae deletion strains, locus YKL067W, strain YNK1, stronger effect = lower value",0.521 (active)
same,normalized growth,"S. cerevisiae deletion strains, locus YKL101W, strain HSL1, stronger effect = lower value",0.5 (active)
same,normalized growth,"S. cerevisiae deletion strains, locus YKL193C, strain SDS22, stronger effect = lower value",0.971
same,normalized growth,"S. cerevisiae deletion strains, locus YKL203C, strain TOR2, stronger effect = lower value",0.613 (active)
same,normalized growth,"S. cerevisiae deletion strains, locus YLR113W, strain HOG1, stronger effect = lower value",0.337 (active)
same,normalized growth,"S. cerevisiae deletion strains, locus YLR133W, strain CKI1, stronger effect = lower value",0.486 (active)
same,normalized growth,"S. cerevisiae deletion strains, locus YLR403W, strain SFP1, stronger effect = lower value",0.375 (active)
same,normalized growth,"S. cerevisiae deletion strains, locus YML070W, strain DAK1, stronger effect = lower value",0.372 (active)
same,normalized growth,"S. cerevisiae deletion strains, locus YMR001C, strain CDC5, stronger effect = lower value",0.963
same,normalized growth,"S. cerevisiae deletion strains, locus YMR205C, strain PFK2 (second series), stronger effect = lower value",0.514 (active)
same,normalized growth,"S. cerevisiae deletion strains, locus YMR277W, strain FCP1, stronger effect = lower value",0.968
same,normalized growth,"S. cerevisiae deletion strains, locus YNL006W, strain LST8, stronger effect = lower value",0.969
same,normalized growth,"S. cerevisiae deletion strains, locus YNL020C, strain ARK1, stronger effect = lower value",0.462 (active)
same,normalized growth,"S. cerevisiae deletion strains, locus YNL161W, strain CBK1, stronger effect = lower value",0.967
same,normalized growth,"S. cerevisiae deletion strains, locus YNL183C, strain NPR1, stronger effect = lower value",0.429 (active)
same,normalized growth,"S. cerevisiae deletion strains, locus YNL207W, strain RIO2, stronger effect = lower value",0.977
same,normalized growth,"S. cerevisiae deletion strains, locus YNL222W, strain SSU72, stronger effect = lower value",0.96
same,normalized growth,"S. cerevisiae deletion strains, locus YNL307C, strain MCK1 (second series), stronger effect = lower value",0.37 (active)
same,normalized growth,"S. cerevisiae deletion strains, locus YOL078W, strain AVO1, stronger effect = lower value",0.967
same,normalized growth,"S. cerevisiae deletion strains, locus YOL136C, strain PFK27, stronger effect = lower value",0.349 (active)
same,normalized growth,"S. cerevisiae deletion strains, locus YOR061W, strain CKA2, stronger effect = lower value",0.32 (active)
same,normalized growth,"S. cerevisiae deletion strains, locus YOR119C, strain RIO1, stronger effect = lower value",0.571 (active)
same,normalized growth,"S. cerevisiae deletion strains, locus YOR231W, strain MKK1, stronger effect = lower value",0.272 (active)
same,normalized growth,"S. cerevisiae deletion strains, locus YOR329C, strain SCD5, stronger effect = lower value",0.952
same,normalized growth,"S. cerevisiae deletion strains, locus YPL031C, strain PHO85, stronger effect = lower value",0.483 (active)
same,normalized growth,"S. cerevisiae deletion strains, locus YPL153C, strain RAD53, stronger effect = lower value",0.405 (active)
same,normalized growth,"S. cerevisiae deletion strains, locus YPL204W, strain HRR25, stronger effect = lower value",0.467 (active)
same,normalized growth,"S. cerevisiae deletion strains, locus YPL209C, strain IPL1, stronger effect = lower value",0.969
same,normalized growth,"S. cerevisiae deletion strains, locus YPL256C, strain CLN2, stronger effect = lower value",0.343 (active)
same,normalized growth,"S. cerevisiae deletion strains, locus YPR025C, strain CCL1, stronger effect = lower value",0.969
same,normalized growth,"S. cerevisiae deletion strains, locus YPR106W, strain ISR1, stronger effect = lower value",0.976
same,normalized growth,"S. cerevisiae deletion strains, locus YPR111W, strain DBF20, stronger effect = lower value",0.972
same,normalized growth,"S. cerevisiae deletion strains, strain NNK1, stronger effect = lower value",0.965
same,normalized growth,"S. cerevisiae deletion strains, strain TSCII, stronger effect = lower value",0.96
